Measured values published in PubChem BioAssay (NCI).
About 83,000 compounds went through this panel and 20% of them were active in at least one assay; those are over-represented in the sample as a whole.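 Each cell line was grown in a 96-well plate and treated with one concentration of compound for 48 hours. Values below 10 were considered active.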 A number with no mark means an inactive call.

tested on: MDA-MB-468 breast; experiment: NCI-60 one-dose screen, 48 h (100 = growth as untreated, 0 = no growth, -100 = all killed); conditions: 10 µM unless noted

Row | Compound | growth
1 | COc1cc(Nc2ncccc2NC(=O)c2cn(Cc3cccc(Oc4ccccc4)c3)nn2)cc(OC)c1 | 65.9%
2 | Cc1ccc(-c2[nH][nH]c(=O)c2-c2nc3ccccc3s2)cc1 | 98.1%
3 | COc1ccc(C(=O)Nc2ncc(Cc3ccc(Cl)cc3)s2)cc1 | 24.6%
